According to PubChem BioAssay (NCATS):
Inconclusive results are not listed. Active and inactive are the calls of the source. The call rests on the fitted dose curve; in most records, active means well fitted inhibition curve with a large enough effect; inconclusive means small, poorly fitted or top-dose-only effect; inactive means flat fitted curve, though single readings scatter.

Test: qHTS to identify inhibitors of the type 1 interferon - major histocompatibility complex class I in skeletal muscle: primary screen against the NCATS Pharmaceutical Collection (AID 1347407)
Settings: human skeletal muscle cells, IFN-b-induced MHC-I HiBiT luminescence, 24 h; series mostly up to 45.9 µM; activity change, negative = inhibition: at the top concentration
Text: Assay Submitter (PI): Travis B. Kinder Ph.D. & James Inglese Ph.D.
Assay Development and Screening Technology Laboratory (ADST)
National Center for Advancing Translational Sciences (NCATS), Rockville, MD
National Institute of Health (NIH), Bethesda, Maryland
Idiopathic inflammatory myopathies, collectively referred to as myositis, are a group of rare autoimmune diseases characterized by skeletal muscle inflammation, weakness, and usually accompanied by systemic pathologies of the skin, lungs, or vasculature. Current immunosuppressive therapies and glucocorticoids are often not curative and are accompanied by harsh side effects, especially in children with juvenile myositis. We initiated a drug repurposing and development program to identify more targeted, less toxic therapeutics to treat myositis. Although its cause is not known, muscle from a subset of patients have an abundance of the inflammatory type 1 interferon (IFN) and a down-stream product major histocompatibility complex class I (MHC class I), which are both thought to contribute to damage and weakness. We conducted quantitative high throughput screening on 6,576 compounds (4,679 unique) through a series of cell-based assays to identify those that inhibit the IFN-stimulated expression of MHC class I in muscle precursor cells (myoblasts). The compound identification and evaluation strategy utilized a primary screen with reporter-tagged MHC class I in genome-engineered myoblasts, ATP content counter screen for viability, HLA-ABC immunofluorescence secondary screen, and HLA-B RT-qPCR tertiary screen.
The primary screen utilized CRISPR/Cas9 genome-engineering of immortalized human myoblasts, C25cl48, where a pro-luminescent reporter HiBit was fused to the C-terminus of endogenous MHC class I allele HLA-B*08:01 (HLA-B HiBit myoblasts). HiBit is an 11 amino acid fragment of NanoLuc luminescent reporter (Promega Corporation), and when complexed to the larger LgBit fragment, the reconstituted enzyme produces light in the presence of furimazine substrate (Schwinn et al., 2018). Briefly, HLA-B HiBit myoblasts were plated into 1536-well plates, treated with 4.0 ng/ml human IFN-beta and 2,816 compounds from the NCATS Pharmaceutical Collection (NPC) that contains all drugs approved in the US, EU, and Japan (Huang et al., 2011) in an 8-point, 1:5 titration with a high final concentration of 46 uM. After 24 hrs of treatment, cells were assayed by Nano-Glo HiBiT Lytic Detection System (Promega) and luminescence measured by a ViewLux 1430 Ultra HTS (Perkin Elmer).
Huang R, Southall N, Wang Y, Yasgar A, Shinn P, Jadhav A, Nguyen D-T, Austin CP. 2011. The NCGC pharmaceutical collection: a comprehensive resource of clinically approved drugs enabling repurposing and chemical genomics. Sci Transl Med 3:80ps16. doi:10.1126/scitranslmed.3001862
Schwinn MK, Machleidt T, Zimmerman K, Eggers CT, Dixon AS, Hurst R, Hall MP, Encell LP, Binkowski BF, Wood K V. 2018. CRISPR-Mediated Tagging of Endogenous Proteins with a Luminescent Peptide. ACS Chem Biol 13:467-474. doi:10.1021/acschembio.7b00549
PROTOCOL TABLE (as described by Inglese et al., 2007)
SEQUENCE No. (e.g., 1, 2, 3, etc.); […] (e.g., Cells, Incubation, Reagent, etc.); VALUE; DESCRIPTION
1a; Cells; 5 uL; Use a Multidrop Combi (Thermo Scientific) to seed 350 cells/well into nine Greiner 1536 well white/solid bottom, high base, TC plates in 5 ul/well of iHSKM growth medium (GM) without dexamethasone into columns 1+2. Add metal lids with gas-exchange holes
1b; Cells; 5 uL; Use a Multidrop Combi (Thermo Scientific) to seed 350 cells/well into nine Greiner 1536 well white/solid bottom, high base, TC plates in 5 ul/well of iHSKM GM without dexamethasone + 4 ng/ml IFN-b into columns 3 - 48. Add metal lids with gas-exchange holes
2; Incubate; 1 hr; Incubate at 37 C, 5% CO2, 95% RH
[…]
On the % scale 0 is the no-effect control and ±100 the full control effect; potency means the concentration at half of the fitted maximal effect.

Compound	activity change, negative = inhibition	Potency
N[C@@H](C(=O)N[C@@H]1C(=O)N2C(C(=O)O)=C(Cl)CS[C@H]12)c1ccccc1	3% [at 9.18 µM] (inactive)	
CC(C)(C#N)c1cc(Cn2cncn2)cc(C(C)(C)C#N)c1	-3.38% (inactive)	
CCc1cc(C(N)=S)ccn1	-13.6% (inactive)	
COc1ccc(-c2ccc3cc(C(=O)O)ccc3c2)cc1C12CC3CC(CC(C3)C1)C2	-7.53% (inactive)	
CN1CCCC(n2nc(Cc3ccc(Cl)cc3)c3ccccc3c2=O)CC1 (stereo not given)	-3.45% (inactive)	
O=C(O)CSCC(=O)NC1CCSC1=O (stereo not given)	18.7% (inactive)	
S=P(N1CC1)(N1CC1)N1CC1	19.5% [at 92.2 µM] (inactive)	
COc1ccccc1OCC(O)COC(N)=O (stereo not given)	-4.83% (inactive)	
O=P(O)(O)C(O)(Cc1cccnc1)P(=O)(O)O	-8.99% (inactive)	
Cc1cc(NS(=O)(=O)c2ccc(N)cc2)no1	6.8% (inactive)	
Cc1oc(=O)oc1CN1CCN(c2cc3c(cc2F)c(=O)c(C(=O)O)c2n3C(C)S2)CC1 (stereo not given)	0.524% (inactive)	
CCn1cc(C(=O)O)c(=O)c2cc(F)c(N3CCNCC3)cc21	-10.3% (inactive)	
CN(Cc1cc(Br)cc(Br)c1N)C1CCCCC1	-16.7% (inactive)	
Nc1[nH]c(=O)ncc1F	3.88% (inactive)	
CC(C)C1CCC(C(=O)N[C@H](Cc2ccccc2)C(=O)O)CC1 (stereo not given in full)	-5.99% (inactive)	
CC[C@H](C)C(=O)O[C@H]1C[C@@H](C)C=C2C=C[C@H](C)[C@H](CC[C@@H]3C[C@@H](O)CC(=O)O3)[C@H]21	6.91% (inactive)	
CCCOc1ccc(C(=O)OCCN(CC)CC)cc1N	-6.67% (inactive)	
NNC(=O)c1ccncc1	6.12% (inactive)	
O=C(N[C@H](CO)[C@H](O)c1ccc([N+](=O)[O-])cc1)C(Cl)Cl	6.36% [at 92.2 µM] (inactive)	
NCCCC(O)(P(=O)(O)O)P(=O)(O)O	10.5% (inactive)	

Compound	activity change, negative = inhibition	Potency
CN(CCOc1ccc(CC2SC(=O)NC2=O)cc1)c1ccccn1 (stereo not given)	8.77% (inactive)	
Cn1nnc2c(C(N)=O)ncn2c1=O	-2.02% (inactive)	
CNS(=O)(=O)Cc1ccc2[nH]cc(CCN(C)C)c2c1	-4.92% (inactive)	
CN1CCN(c2c(F)cc3c(=O)c(C(=O)O)cn4c3c2OCN4C)CC1	1.51% [at 19 µM] (inactive)	
Nc1nc(F)nc2c1ncn2[C@@H]1O[C@H](CO)[C@@H](O)[C@@H]1O	0.911% (inactive)	
O=C(O)c1cc(=O)[nH]c(=O)[nH]1	-1.48% (inactive)	
COc1cccc(N(C)C(=S)Oc2ccc3c(c2)CCCC3)n1	-3.21% (inactive)	
C#CCN[C@@H]1CCc2ccccc21	6.59% (inactive)	
CCCCCCNC(=O)n1cc(F)c(=O)[nH]c1=O	2.77% (inactive)	
CCN[C@H]1C[C@H](C)S(=O)(=O)c2sc(S(N)(=O)=O)cc21	0.575% (inactive)	
O=c1oc2c(O)c(O)cc3c(=O)oc4c(O)c(O)cc1c4c23	-18.7% [at 19 µM] (inactive)	
CC(C)C[C@H](NC(=O)[C@H](CCc1ccccc1)NC(=O)CN1CCOCC1)C(=O)N[C@@H](Cc1ccccc1)C(=O)N[C@@H](CC(C)C)C(=O)[C@@]1(C)CO1		0.0938 µM (active)
CCCCOc1ccc(CC(=O)NO)cc1	1.86% (inactive)	
CCCN[C@H]1CCc2nc(N)sc2C1	6.27% (inactive)	
C[C@@H](NCCCc1cccc(C(F)(F)F)c1)c1cccc2ccccc12		26.4 µM (active)
CNS(=O)(=O)CCc1ccc2[nH]cc(C3CCN(C)CC3)c2c1	-8.39% (inactive)	
CN(C)c1ccc(C(=C2C=CC(=[N+](C)C)C=C2)c2ccc(N(C)C)cc2)cc1		9.38 µM (active)
C[C@@H](CN1CC(=O)NC(=O)C1)N1CC(=O)NC(=O)C1	8.32% (inactive)	
COc1cc2c(Nc3ccc(Br)cc3F)ncnc2cc1OCC1CCN(C)CC1	-10.2% (inactive)	
C[C@@H]1C[C@H]2[C@@H]3CCC4=CC(=O)C=C[C@]4(C)[C@@]3(Cl)[C@@H](O)C[C@]2(C)[C@@]1(OC(=O)c1ccco1)C(=O)CCl	-34.8% (inactive)	
